Drawing on ChEMBL document CHEMBL4513216, “Probing the Open Global Health Chemical Diversity Library for Multistage-Active Starting Points for Next-Generation Antimalarials” (ACS Infect Dis, 2020), this text covers INHIBITION for 104 compounds.

The campaign covered roughly 68,000 compounds. About 2,700 (4%) showed an effect of 50% or more. This excerpt belongs to a sample that is enriched for strong results.

This assay relates to Plasmodium berghei. As to the kind of experiment: Screen against P. berghei liver stage (PbLuc), transformed with Luciferase, at 2uM. The format is functional, HepG2. As to conditions: tested at 2 uM.
Consider `CCCC(C)NC(=O)CCN1C(=O)CCc2cc(F)ccc21` (centres undefined), for which the INHIBITION is given as 6.92%.
The figure for `CS(=O)(=O)NC[C@]12COC[C@H]1CN(Cc1ccc3c(c1)OCO3)C2` is -6.8%; for `CO[C@@H]1CO[C@@]2(CCCN(C(=O)C3CC=CC3)C2)C1` it is -29.49%; for `O=C(C1CCC2(CCN(c3nncs3)CC2)C1)N1CCCC1` (centres undefined) it is 58.08%.
As for `CCCC1CCCN(Cc2csc(-c3ncccn3)n2)CC1` (centres undefined), the INHIBITION amounted to 33.5%.
As to `CO[C@@H]1CN(Cc2scnc2C)[C@@H]2CCCO[C@@H]21`, the INHIBITION was 34.23%.
`CCS(=O)(=O)c1ccc2oc([C@H]3CCN(CC4CCCCC4)C3)nc2c1`: the INHIBITION is given as 44.13%.
To `CS(=O)(=O)CCCNC1(c2ccc(Br)cc2)CCC1` belongs 55.36%; to `COc1ccc(N2CCC(N3C[C@H](NC(C)=O)[C@@H](C(C)C)C3)CC2)cc1`, 55.36%; to `COCC[C@]1(O)CCN(Cc2ccccn2)C[C@H]1C`, 5.39%.
For the compound `Cc1ncsc1C(=O)NC1CCN(CCC(=O)Nc2ccccc2)CC1`, the INHIBITION is recorded as 1.02%.
For the compound `CCC(CC)c1cc(CNC(=O)N2CCCC(C(=O)NC)C2)on1` (centres undefined), the INHIBITION stood at 59.8%.
In the case of `Cc1cc(C)n(C2CCCN(C(=O)Cc3cccc(F)c3)C2)n1` (centres undefined), the INHIBITION is reported as 14.06%.
To `CSc1ccc(C(=O)C2CCCN(C(=O)Cn3cnnn3)C2)cc1` (centres undefined) belongs 41.68%; to `CCC[C@H]1CN(c2cncc(C(=O)N3CCCCC3)n2)C[C@@H]1N(C)C`, -16.39%; to `CCNC(=O)NC(=O)CN1CCOC(c2cccc(Br)c2)C1` (centres undefined), 16.72%.
For the compound `Cc1n[nH]c(C2CN(CC(=O)NCCC3=CCCCC3)CCO2)n1` (centres undefined), the INHIBITION is recorded as 1.27%.
To `Cc1cccc(NC(=O)CCC(=O)NCC(=O)c2ccccc2F)c1` belongs 22.31%.
Consider `Cc1nnc(N2CCCC3(CN(Cc4cnn(C)c4)CCO3)C2)o1` (centres undefined), for which the INHIBITION was determined as 16.39%.
As for `CCN(C)C(=O)c1cccc(S(=O)(=O)NCCc2nc(C)cc(=O)[nH]2)c1`, the INHIBITION worked out at 7.83%.
With `CC(C)(C)c1cnc(CNc2cccc(Cn3cnnc3)c2)o1`, the INHIBITION was -3.4%.
To `Cc1nn(C)c(N(C)C)c1CNC(C)COc1cccc(F)c1` (centres undefined) belongs 34.83%; to `Cn1c(=O)[nH]c(=O)c2c1nc1n2CC(c2ccc(Cl)cc2)O1` (centres undefined), 13.01%; to `COc1ccc2c(c1)C1(CCN(Cc3ccoc3)CC1)N(C)CC2`, -11.19%.
Take `CC(C(=O)NC1CCN(C)CC1)n1nc(C(F)(F)F)c(Cl)c1C1CC1` (centres undefined): the INHIBITION is on record as -4.77%.
To `CC(=O)N[C@H]1C[C@@H](c2nc(-c3ccc4c(c3)OCO4)no2)N(C)C1` belongs 57.31%.
The figure for `COCCn1ccnc1C1CCCN(C(=O)CSc2nnc(C)o2)C1` (centres undefined) is -7.17%; for `Cc1cc(C)nc(NC2CCOC3(CCCC3)C2)n1` (centres undefined) it is 10.23%.
As for `Cc1cc(CN2CCC(C3Nc4ccccc4S(=O)(=O)N3)CC2)oc1C` (centres undefined), the INHIBITION is listed as 22.81%.
Take `Cc1noc(C)c1CN1CCC(N(C)Cc2nnc(C3CC3)n2C)C1` (centres undefined): the INHIBITION was -37.68%.
With `O=C(c1cc[nH]n1)N1CCC2(CC1)CC(Oc1cccnc1)CO2` (centres undefined), the INHIBITION came out at -0.83%.
The figure for `COc1ccc(N2CCC(N(C)C(C)C(=O)N(C)C)CC2)cc1` (centres undefined) is -2.89%; for `CC(=O)N1CCCC(C(=O)NCCc2ccc(F)c(Br)c2)C1` (centres undefined) it is 63.17%.
To `CC(C)c1nc(C2CCCN2CC(=O)N2CCc3ccccc32)no1` (centres undefined) belongs 30.91%; to `O=C([C@H]1C[C@H]2OCC[C@H]2N(CC2CC2)C1)N1CCCCO1`, -11.4%.
`CC(C)(CN1CCC(Cc2ccc(C(=O)O)cc2)C1)N1CCOCC1` (centres undefined): the INHIBITION turned out to be 52.01%.
For `CCc1cnc(CN(C)C2CCN(CCc3cccs3)C2)o1` (centres undefined), the INHIBITION was 66.97%.
Turning to `Cc1ccc2c(c1)CN(C(=O)C1CCCCC1)C(CN(C)C)CO2` (centres undefined), the INHIBITION came out at 38.1%.
For the compound `Cn1cc(CN(C(=O)c2ccc(O)c(Cl)c2)C2CC2)cn1`, the INHIBITION is on record as -33.15%.
The figure for `O=C1[C@@H]2CC[C@@H](CN(c3ncnc4ccsc34)C2)N1CC1CC1` is 62.51%.
Turning to `Cc1nc(-c2ccncc2)ncc1C(C)NC(=O)CN1CCCCC1` (centres undefined), the INHIBITION is listed as 50.41%.
On to `CN(C)CC(=O)N1CCC2(CC1)CN(c1ncccn1)CCO2`, for which the INHIBITION is recorded as 25.4%.
On to `O=C(CC1CCCC1)N1CCN(c2ccc(-n3cncn3)nn2)CC1`, for which the INHIBITION is listed as 59.76%.
The figure for `CCN(CCO)C[C@@H]1CN(c2cc(C(F)(F)F)cc(C)n2)C[C@@H]1CO` is 14.59%; for `O=C(O)c1c(Cl)ncn1-c1ccccc1` it is 19.33%; for `CN(C)C(=O)CN1C[C@H]2CC[C@@H](C1)N(Cc1c(Cl)cncc1Cl)C2` it is 69.67%.
In the case of `COc1ccc(C(=O)C2CCCN(c3cnccn3)C2)c(C)c1` (centres undefined), the INHIBITION was 16.87%.
Regarding `Cc1cccc(N2CCN(C(=O)NC(C)c3nncn3C)CC2)c1C` (centres undefined), the INHIBITION was 38.76%.
For `Cc1ccccc1-n1cnc(Cl)c1CO`, the INHIBITION was -40.04%.
The figure for `COc1ccc(F)cc1C(=O)N1CCC2(CCC(=O)N(C(C)C)C2)CC1` is 23.76%.
The figure for `CCCSCC(=O)N1C[C@H]2CC[C@@H](C1)N(Cc1ccccn1)C2=O` is 60.9%; for `COc1cc(NCCCSc2nnc(C)s2)ncn1` it is -29.43%; for `Cc1[nH]c2c(C)ccc(C)c2c1CC(=O)NCCNc1cccnc1` it is 64.92%.
Consider `COc1cccc(OCC2CCCN(C(=O)c3cnn(C)c3)C2)c1` (centres undefined), for which the INHIBITION is 29.13%.
To `CCC(C(=O)N(C)Cc1cc(COC)[nH]n1)n1cccn1` (centres undefined) belongs 19.12%; to `COCCCN1CCC(C(=O)c2cc(F)ccc2F)CC1`, -6.4%; to `COCCNc1ncc(-c2cccc(F)c2)c(-c2nccn2C)n1`, 27.12%.
Turning to `COC(=O)CCC(=O)NC(C)Cc1ccccc1Br` (centres undefined), the INHIBITION is 2.7%.
Regarding `CCCc1noc(CCC(=O)N2CCCC2c2ccncc2)n1` (centres undefined), the INHIBITION is reported as -33.92%.
Consider `CC(C(=O)Nc1ccc2ccccc2c1)N1CCC(n2ccnc2)CC1` (centres undefined), for which the INHIBITION is on record as -17.84%.
With `CC(C1CC1)N(CC(=O)NC(=O)NC1CC1)C1CC1` (centres undefined), the INHIBITION is listed as 31.39%.
`CC(C)(O)CSCCNC(=O)c1ccc(F)cc1Cl`: the INHIBITION stood at 58.69%.
As to `Cc1ccc(-c2cc(N)c(=O)n(CC(=O)NCC3CC3)n2)s1`, the INHIBITION is 36.17%.
On to `Cc1noc(C)c1CC(=O)N1CCCN(Cc2cscn2)CC1`, for which the INHIBITION is given as 25.74%.
With `CC(=O)NCCNC(=O)N(C)Cc1ccc2c(c1)OCCO2`, the INHIBITION is reported as -43.47%.
To `Cc1nccn1C1CCCN(C(=O)c2ccc3cc[nH]c3c2)C1` (centres undefined) belongs 74.35%; to `OC1(CN2CCCC(Cn3cncn3)C2)CCCCC1` (centres undefined), 19.9%; to `CCc1cnc(N2CCc3ncnc(N4CCN(C)CC4)c3CC2)nc1`, -64.85%.
Take `Cc1nc(C)c(C(=O)Nc2cccc(CN3CCC(CO)CC3)c2)o1`: the INHIBITION was found to be -8.84%.
As for `COc1cccc(C(=O)N2CC[C@@H]3[C@H](CC2)N(C)CCS3(=O)=O)c1`, the INHIBITION is listed as -14.21%.
The figure for `CC(C)Cc1cc(C(=O)NC(C)C)[nH]n1` is 31.66%; for `CC(C)(C)CC(NC(=O)N1CCC(C(N)=O)CC1)C(F)(F)F` (centres undefined) it is 4.34%.
Take `O=C(Cn1cccc2cc(-c3ccc(F)cc3)nc1-2)N1CCC(O)CC1`: the INHIBITION is 92.28%.
In the case of `O=C(CCCOc1ccccc1F)Nc1cc[nH]n1`, the INHIBITION came out at -9.47%.
To `COc1cccc(CN2CCCC3(CCN(C(=O)c4ccco4)C3)C2)c1` (centres undefined) belongs 8.37%.
For the compound `COc1cccc(-c2n[nH]cc2C(=O)NC(C)CC(=O)O)c1` (centres undefined), the INHIBITION is listed as 1.06%.
Turning to `COc1cc(C)c(S(=O)(=O)CC(=O)N(C)C2CC2)cc1OC`, the INHIBITION was found to be 51.87%.
Consider `Cc1nn(CC(=O)O)c(C)c1NS(=O)(=O)c1cc2ccccc2s1`, for which the INHIBITION is reported as -38.97%.
To `O=C(CC1CCCCC1)N1CCC(c2ncc3c(n2)CCNC3)CC1` belongs 6.4%.
Regarding `Cn1cc(CN2CC[C@@H]3[C@@H](CCC(=O)N3CCc3c[nH]cn3)C2)cn1`, the INHIBITION is listed as -21.16%.
`Cc1cccc(C(=O)NC2CCN(c3cnn(C)c3)C2=O)n1` (centres undefined): the INHIBITION was determined as 1.22%.
Regarding `O=C(C1CCCc2[nH]ncc21)N1CCCC1` (centres undefined), the INHIBITION was -10.01%.
For the compound `CN(CC(C)(CO)CO)C(=O)Nc1cc(F)cc(Cl)c1`, the INHIBITION is listed as -4.57%.
Consider `CCNc1ncc(C(=O)NCCc2csc(-c3ncccn3)n2)cn1`, for which the INHIBITION is on record as 69.79%.
The figure for `Cc1nc(N(C)C)nc2c1COCC21CCN(CC2CC2)C1` (centres undefined) is -54.51%; for `Cc1cc(N2CCCC2c2nc(C)cc(CCC(=O)O)n2)ncn1` (centres undefined) it is 27.81%; for `O=C(c1c[nH]cn1)N1CCCn2c(nnc2Cn2cccc2)C1` it is 26.44%.
As to `CCCc1noc(C(C)S(=O)(=O)Cc2nc(C3CC3)no2)n1` (centres undefined), the INHIBITION is recorded as -7.66%.
To `Cc1nc(CN2CCC3(CC2)CC(=O)N(C)c2ccccc23)cs1` belongs 9.8%.
In the case of `COCc1nc(C(=O)N2CCN(Cc3ccsc3)CC2)cs1`, the INHIBITION is recorded as 8.93%.
As for `Fc1cccc(Cl)c1CN1CCn2c(nnc2C2CC2)C1`, the INHIBITION is on record as 7.67%.
With `COc1cc(CN(C)C(=O)Cc2c(C)nn(C)c2C)ccc1OC(F)F`, the INHIBITION is -51.9%.
In the case of `CN(CC(O)CO)C(=O)c1coc(COc2cccc(F)c2)n1` (centres undefined), the INHIBITION was -5.13%.
To `CN(C)C(=O)C1CCC2(CCN(Cc3cnn(C)c3)CC2)C1` (centres undefined) belongs 9.65%; to `Cc1nc(C(C)C)ncc1C(=O)N1CCCC(N2CCCC2)C1` (centres undefined), 11.44%.
Regarding `CCN(CCO)C(=O)C1CCC(=O)N(CCc2cccc(F)c2)C1` (centres undefined), the INHIBITION is on record as 30.62%.
`CCOCC1CN(S(C)(=O)=O)Cc2cnn(C)c21` (centres undefined): the INHIBITION is 18.97%.
Turning to `CCN(Cc1cccc(-c2ccncc2)c1)S(N)(=O)=O`, the INHIBITION was found to be 20.14%.
As to `Cc1noc(C)c1C(=O)N1CCCCC1c1cc(C)n2ccnc2n1` (centres undefined), the INHIBITION was 36.98%.
In the case of `CCCn1cc(Cl)c(C(=O)N2C[C@H]3CC(OC)C[C@H]3C2)n1` (some centres undefined), the INHIBITION turned out to be -13.75%.
The figure for `O=C(c1ccc(Br)o1)N1CCN(Cc2ccc(F)cc2)CC1` is 10.22%; for `Cn1cc(CN2CCC[C@]3(C[C@H](Oc4ncccc4F)CO3)C2)cn1` it is 20.01%; for `OCC1(Cc2ccc(Cl)cc2)CCN(Cc2ccccc2O)CC1` it is -58.31%.
Regarding `CC(=O)Nc1ccc(F)c(S(=O)(=O)NC(C)(C)C)c1`, the INHIBITION is -1.87%.
